Laboratory results published in PubChem BioAssay AID1159580 (chemical genetic matrix, 2015).
In all, about 5,500 compounds went through this assay and about 2,000 (36%) were called active. Roughly 18% stayed inconclusive and do not appear here. Rule as the data show it: active = normalized growth mostly below about 0.91 (no sharp cut-off); inconclusive = no clear call, values can overlap the other calls; inactive = mostly above about 0.92. Some of the results follow.

Experiment: chemical genetic growth profiling, strain panel (AID 1159580);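 also: tested at 20 µM; growth read once vehicle control cultures reached saturation at 30 °C; 1 = growth at the plate median or of vehicle wells; lower values mean less growth of the strain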
Conditions: growth OD

Measured: normalized growth

Cc1ccc2c(c1)CC[C@H]1CC(=O)CC[C@]21C
active: S. cerevisiae deletion strains, locus YNL307C, strain MCK1, stronger effect = lower value 0.889
inactive: S. cerevisiae deletion strains, locus YKL009W, strain mrt4, stronger effect = lower value 0.982 | S. cerevisiae deletion strains, locus YKL068W, stronger effect = lower value 0.991 | S. cerevisiae deletion strains, locus YKL085W, strain MDH1 (second series), stronger effect = lower value 0.973 | S. cerevisiae deletion strains, locus YKL085W, strain MDH1, stronger effect = lower value 0.973 | S. cerevisiae deletion strains, locus YKL160W, strain elf1, stronger effect = lower value 1.01 | S. cerevisiae deletion strains, locus YKL190W, strain CNB1, stronger effect = lower value 0.997 | S. cerevisiae deletion strains, locus YKR001C, strain vps1, stronger effect = lower value 0.953 | S. cerevisiae deletion strains, locus YKR026C, strain gcn3, stronger effect = lower value 1.01 | S. cerevisiae deletion strains, locus YKR091W, strain srl3, stronger effect = lower value 1 | S. cerevisiae deletion strains, locus YLL001W, strain dnm1, stronger effect = lower value 0.999 | S. cerevisiae deletion strains, locus YLL026W, stronger effect = lower value 1.01 | S. cerevisiae deletion strains, locus YLL041C, strain sdh2, stronger effect = lower value 0.991 | S. cerevisiae deletion strains, locus YLR027C, strain aat2, stronger effect = lower value 0.989 | S. cerevisiae deletion strains, locus YLR039C, strain RIC1, stronger effect = lower value 0.925 | S. cerevisiae deletion strains, locus YLR058C, strain SHM2, stronger effect = lower value 0.998 | S. cerevisiae deletion strains, locus YLR102C, strain apc9, stronger effect = lower value 0.983 | S. cerevisiae deletion strains, locus YLR113W, strain HOG1, stronger effect = lower value 0.975 | S. cerevisiae deletion strains, locus YLR221C, strain rsa3, stronger effect = lower value 0.995 | S. cerevisiae deletion strains, locus YLR258W, strain gsy2, stronger effect = lower value 1 | S. cerevisiae deletion strains, locus YLR262C, strain YPT6 (second series), stronger effect = lower value 0.942 | S. cerevisiae deletion strains, locus YLR262C, strain YPT6, stronger effect = lower value 0.917 | S. cerevisiae deletion strains, locus YLR268W, strain sec22, stronger effect = lower value 1.01 | S. cerevisiae deletion strains, locus YLR320W, strain mms22, stronger effect = lower value 0.977 | S. cerevisiae deletion strains, locus YLR330W, strain CHS5, stronger effect = lower value 0.991 | S. cerevisiae deletion strains, locus YLR342W, strain FKS1 (second series), stronger effect = lower value 0.94 | S. cerevisiae deletion strains, locus YLR342W, strain FKS1, stronger effect = lower value 0.997 | S. cerevisiae deletion strains, locus YLR357W, strain rsc2, stronger effect = lower value 1.01 | S. cerevisiae deletion strains, locus YLR370C, strain arc18, stronger effect = lower value 1.02 | S. cerevisiae deletion strains, locus YLR371W, strain rom2, stronger effect = lower value 0.972 | S. cerevisiae deletion strains, locus YLR384C, strain iki3, stronger effect = lower value 1.01 | S. cerevisiae deletion strains, locus YLR418C, strain cdc73, stronger effect = lower value 0.923 | S. cerevisiae deletion strains, locus YML016C, strain PPZ1, stronger effect = lower value 0.984 | S. cerevisiae deletion strains, locus YML032C, strain rad52, stronger effect = lower value 0.972 | S. cerevisiae deletion strains, locus YML120C, strain ndi1, stronger effect = lower value 0.986 | S. cerevisiae deletion strains, locus YML124C, strain tub3, stronger effect = lower value 0.98 | S. cerevisiae deletion strains, locus YMR058W, strain fet3, stronger effect = lower value 1.01 | S. cerevisiae deletion strains, locus YMR078C, strain ctf18, stronger effect = lower value 0.969 | S. cerevisiae deletion strains, locus YMR125W, strain sto1, stronger effect = lower value 1 | S. cerevisiae deletion strains, locus YMR129W, stronger effect = lower value 1.01 | S. cerevisiae deletion strains, locus YMR205C, strain PFK2, stronger effect = lower value 1 | S. cerevisiae deletion strains, locus YMR223W, strain ubp8, stronger effect = lower value 0.966 | S. cerevisiae deletion strains, locus YMR231W, strain pep5, stronger effect = lower value 0.997 | S. cerevisiae deletion strains, locus YMR263W, strain SAP30, stronger effect = lower value 1.01 | S. cerevisiae deletion strains, locus YMR307W, strain GAS1, stronger effect = lower value 0.908 | S. cerevisiae deletion strains, locus YNL067W, strain RPL9B, stronger effect = lower value 0.999 | S. cerevisiae deletion strains, locus YNL071W, strain lat1, stronger effect = lower value 0.999 | S. cerevisiae deletion strains, locus YNL128W, strain TEP1, stronger effect = lower value 1.01 | S. cerevisiae deletion strains, locus YNL153C, strain GIM3, stronger effect = lower value 1.02 | S. cerevisiae deletion strains, locus YNL183C, strain NPR1, stronger effect = lower value 0.907 | S. cerevisiae deletion strains, locus YNL209W, strain ssb2, stronger effect = lower value 0.998 | S. cerevisiae deletion strains, locus YNL233W, strain BNI4, stronger effect = lower value 0.979 | S. cerevisiae deletion strains, locus YNL248C, strain rpa49, stronger effect = lower value 0.99 | S. cerevisiae deletion strains, locus YNL250W, strain rad50, stronger effect = lower value 0.979 | S. cerevisiae deletion strains, locus YNL271C, strain bni1, stronger effect = lower value 0.96 | S. cerevisiae deletion strains, locus YNL298W, strain CLA4, stronger effect = lower value 0.987 | S. cerevisiae deletion strains, locus YNL322C, strain KRE1 (second series), stronger effect = lower value 1 | S. cerevisiae deletion strains, locus YNL322C, strain KRE1, stronger effect = lower value 1 | S. cerevisiae deletion strains, locus YNR049C, strain mso1, stronger effect = lower value 1 | S. cerevisiae deletion strains, locus YNR052C, strain pop2, stronger effect = lower value 0.976 | S. cerevisiae deletion strains, locus YOL006C, strain TOP1, stronger effect = lower value 0.878 | S. cerevisiae deletion strains, locus YOL012C, strain htz1 1.46 | S. cerevisiae deletion strains, locus YOL147C, strain pex11, stronger effect = lower value 0.981 | S. cerevisiae deletion strains, locus YOR001W, strain rrp6, stronger effect = lower value 0.981 | S. cerevisiae deletion strains, locus YOR061W, strain CKA2, stronger effect = lower value 0.998 | S. cerevisiae deletion strains, locus YOR069W, strain VPS5, stronger effect = lower value 0.998 | S. cerevisiae deletion strains, locus YOR070C, strain gyp1, stronger effect = lower value 1 | S. cerevisiae deletion strains, locus YOR080W, strain dia2, stronger effect = lower value 0.994 | S. cerevisiae deletion strains, locus YOR083W, strain WHI5, stronger effect = lower value 1 | S. cerevisiae deletion strains, locus YOR106W, strain vam3, stronger effect = lower value 0.998 | S. cerevisiae deletion strains, locus YOR136W, strain idh2, stronger effect = lower value 0.993 | S. cerevisiae deletion strains, locus YOR144C, strain elg1, stronger effect = lower value 0.976 | S. cerevisiae deletion strains, locus YOR184W, strain ser1, stronger effect = lower value 0.895 | S. cerevisiae deletion strains, locus YOR231W, strain MKK1, stronger effect = lower value 0.981 | S. cerevisiae deletion strains, locus YOR265W, strain rbl2, stronger effect = lower value 1 | S. cerevisiae deletion strains, locus YOR270C, strain vph1, stronger effect = lower value 0.889 | S. cerevisiae deletion strains, locus YOR290C, strain snf2, stronger effect = lower value 1.01 | S. cerevisiae deletion strains, locus YOR316C, strain cot1, stronger effect = lower value 0.982 | S. cerevisiae deletion strains, locus YPL051W, strain arl3, stronger effect = lower value 1.01 | S. cerevisiae deletion strains, locus YPL055C, strain LGE1, stronger effect = lower value 0.99 | S. cerevisiae deletion strains, locus YPL078C, strain atp4, stronger effect = lower value 0.993 | S. cerevisiae deletion strains, locus YPL106C, strain sse1, stronger effect = lower value 1.03 | S. cerevisiae deletion strains, locus YPL240C, strain hsp82, stronger effect = lower value 1 | S. cerevisiae deletion strains, locus YPL241C, strain CIN2, stronger effect = lower value 0.993 | S. cerevisiae deletion strains, locus YPL256C, strain CLN2, stronger effect = lower value 0.965 | S. cerevisiae deletion strains, locus YPR119W, strain clb2, stronger effect = lower value 0.98 | S. cerevisiae deletion strains, locus YPR141C, strain kar3, stronger effect = lower value 0.976 | S. cerevisiae deletion strains, locus YPR163C, strain tif3, stronger effect = lower value 0.974 | S. cerevisiae deletion strains, locus YPR167C, strain met16, stronger effect = lower value 0.982 | S. cerevisiae deletion strains, strain wtn01, stronger effect = lower value 0.975 | S. cerevisiae strains, strain wild type, stronger effect = lower value 0.994
